# Shown are actives, neighbours in structure and some others; about 2% of the full set was active somewhere.
# Gli-Sufu antag: Gli-Sufu pathway antagonists, primary screen, luciferase luminescence, Sufu-KO-LIGHT cells, uHTS | Sufu-KO-LIGHT fibroblasts, Gli luciferase reporter luminescence | inhibition, % at 5 µM | 0.74% of 340,000 active;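 active = inhibition above about 55%, limit read from the data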;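 also: 0% = DMSO-treated cells and 100% = wells with medium but no cells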
# 697 NFkB inh: inhibitors of PMA/ionomycin-induced NF-kB reporter, 697 cells, primary screen, B-cell NF-kB inhibitor project, cell-based, luminescence, uHTS; inhibition, % at 4 µM; 0.33% of 330,000 active; 697 B-cell NF-kB luciferase reporter, 16 h; in the data active = inhibition above about 35%
# Jurkat NFkB inh: inhibitors of induced NF-kB luciferase reporter, primary screen, TCR NF-kB activation inhibitor project, cell-based, luminescence, uHTS. Jurkat, PMA/ionomycin-induced NF-kB luciferase reporter. inhibition, % at 4 µM. 0.53% of 330,000 active. AID 435003, 2010; in the data active = inhibition above about 50%
# COUP-TFII inh: NR2F2 transcriptional activity inhibitors, primary screen, cell-based, luciferase reporter, HEK293T, luminescence; inhibition, % at 8.6 µM; AID 686940, 2013; HEK293T NGFI-A luciferase reporter; 0.7% of 370,000 active;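 active = inhibition above a per-plate cutoff, mean inhibition of test wells between control levels plus 3 SD, cut at about 38% in these data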;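 also: cells cotransfected with COUP-TFII expression vector driving the NGFI-A reporter; 0% = median of COUP-TF2 test wells and 100% = reporter-only cells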
# Target sequence (P24468 whole entry, looked up): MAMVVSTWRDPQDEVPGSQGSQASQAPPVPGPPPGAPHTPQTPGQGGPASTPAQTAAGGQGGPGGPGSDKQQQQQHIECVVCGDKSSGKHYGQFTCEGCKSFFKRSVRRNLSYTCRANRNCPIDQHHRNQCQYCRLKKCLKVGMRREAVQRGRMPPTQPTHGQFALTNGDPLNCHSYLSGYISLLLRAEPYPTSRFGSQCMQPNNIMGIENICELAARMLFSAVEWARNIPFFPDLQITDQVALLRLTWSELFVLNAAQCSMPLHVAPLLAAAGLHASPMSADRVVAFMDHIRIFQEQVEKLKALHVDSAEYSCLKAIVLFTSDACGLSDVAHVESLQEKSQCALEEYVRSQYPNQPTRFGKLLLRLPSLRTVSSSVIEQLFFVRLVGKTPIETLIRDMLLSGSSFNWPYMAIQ
# GalR3 antag: GalR3 antagonists in HEK293 cells, primary screen, cell-based, fluorescence readout; inhibition, % at 3 µM; Galanin receptor type 3 (Homo sapiens), O60755; AID 651719, 2012; HEK293 GalR3-CNG cAMP membrane potential fluorescence; galR3 body fused to GalR1 C-terminus; 0.44% of 360,000 active;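 active = inhibition above the screen-wide average plus 3 SD, cut at about 13% in these data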;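 also: forskolin and galanin both at EC90 stimulate the cells; cAMP rise reported by CNG channel membrane potential dye signal; 0% = forskolin plus galanin with DMSO and 100% = forskolin alone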
# Jurkat NFkB conf: PMA/ionomycin-induced NF-kB reporter inhibitors, Jurkat retest, confirmation, T-cell NF-kB inhibitor project, cell-based, luminescence, single concentration. inhibition, % at 4 µM. 27% of 2,700 active. shares compounds with Jurkat NFkB inh. Jurkat NF-kB luciferase, 16 h;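 active = inhibition reaching about 45% at 4 µM in either replicate, limit read from the data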;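 also: plate controls were PMA/ionomycin stimulated DMSO wells for no effect and unstimulated DMSO wells for full effect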
# * = called active by the depositor; · = not tested or not shown.
SMILES,Gli-Sufu antag,697 NFkB inh,Jurkat NFkB inh,COUP-TFII inh,GalR3 antag,Jurkat NFkB conf
CC(=O)NC1CCCc2c1cnn2-c1ccc(C(C)(C)C)cc1 (stereo not given),13,-20,-10,14,-5,·
Cc1cccn2c(=O)c3cc(C(=O)NC4CCCC4)n(C)c3nc12,-21,-24,51*,9,1,13
Cn1c2ccccc2c(=O)c2ccc(C#CC3(N)CCCCC3)cc21,16,-165,-176,-64,9,-17
O=C(NCCc1ccccc1)C1CCCN(S(=O)(=O)c2cccs2)C1 (stereo not given),8,3,-1,19,-5,·
CN1/C(=C\C(=O)c2cccc([N+](=O)[O-])c2)Sc2ccccc21,-67,-101,-175,-7,-9,-1
Cc1ccc(C(=O)Nc2cc3ccccc3oc2=O)cc1,29,1,79*,12,-5,77*
Fc1ccccc1-c1n[nH]c(=S)n1N=Cc1ccc(-c2ccccc2)cc1,·,·,·,-17,·,·
O=S(=O)(c1cccc2cnccc12)N1CCCNCC1,-20,2,28,·,·,·
CCOC(=O)c1c(C)[nH]c(C(=O)Nc2ccc3c(c2)OCO3)c1C,·,-154,-187,·,·,-94
COc1cccc(OCc2cc(C(=O)N(C)Cc3nccn3C)no2)c1,-8,-71,-51,-48,1,·
COc1cc(/C=C2\SC(N3CCC(C)CC3)=NC2=O)ccc1O,-4,34,61*,14,1,19
CCCCOc1ccc(-c2csc(N)n2)cc1[N+](=O)[O-],-8,-86,-167,-62,-2,4
Cc1cc(C)cc(N(CC(=O)NC2CCC(C)CC2)S(=O)(=O)c2ccc(C)c(C)c2)c1 (stereo not given),·,·,·,-7,·,·
COc1ccccc1NC(=O)c1oc2ccccc2c1NC(=O)c1cc(OC)c(OC)c(OC)c1,14,-20,64*,-16,-4,13
COc1ccc(S(=O)(=O)NCc2ccccn2)cc1NC(=O)c1ccccc1C,-7,-35,55*,-18,-4,15
COC(=O)[C@]12C[C@H](CC(=O)NCCc3ccccc3OC)C(=O)N(CCc3ccc(OC)c(OC)c3)C1=C[C@H](C(C)(C)C)O[C@@H]2C,·,·,·,25,·,·
Cc1ccc2oc(-c3ccc(C)c(NC(=S)NC(=O)c4cccs4)c3)nc2c1,-59,-226,-170,-34,-2,-86
CCOC(=O)c1cc(CC)sc1NC(=O)c1cccc(N2C(=O)CCC2=O)c1,1,-68,57*,-20,-3,8
COc1ccccc1N=C1SC(C(=O)Nc2cccc(Cl)c2Cl)C(N)=C1C(N)=O (stereo not given),-5,-16,58*,4,0,0
Cc1nc2cc(NC(=O)Nc3cccc([N+](=O)[O-])c3)ccc2n1C,-113,-216,-166,-40,-8,-118
C[C@H]1CCCN1c1ccc2c(c1)O[C@H]1CCN(C1)S2(=O)=O,·,·,·,-4,·,·
COc1ccc(C2NN=C(c3ccc(C)cc3)S2)cc1OC (stereo not given),-107,-120,-137,-62,-7,·
Clc1ccc(Cn2ncc3c(NCc4ccccc4)ncnc32)cc1,-8,-28,56*,-8,-5,34
CCOc1cccc(/C=N/Nc2ccc(S(=O)(=O)N(CC)CC)cn2)c1O,90*,-34,60*,-7,-5,46
O=C(c1ccco1)N1CCN(C(=O)N2c3ccccc3Sc3ccccc32)CC1,53,-74,59*,-73,-2,55*
SMILES,Gli-Sufu antag,697 NFkB inh,Jurkat NFkB inh,COUP-TFII inh,GalR3 antag,Jurkat NFkB conf
O=C(Nc1ccc(Cl)cn1)c1cc2ccccc2o1,-80,-232,-152,-56,-4,-102
COc1ccc(-c2cc(NC=O)c3ncc(-c4ccc(OC)c(OC)c4)n3c2)cc1OC,·,·,·,-22,0,·
COC(=O)C1CN(Cc2ccc(C)cc2)CCS(=O)(=O)N1Cc1cn(Cc2ccc(C)cc2)nn1 (stereo not given),·,·,·,-3,·,·
COc1ccc(NC(=O)COc2cc(C)cc(C)c2)cc1S(=O)(=O)N1CCCCC1,-4,-54,57*,28,-5,23
COc1ccc(C(=O)CSc2nnc(-c3ccc(C(C)(C)C)cc3)n2C)cc1,·,·,·,6,·,·
O=C(c1ccccc1)N1CCC(c2nc(-c3ccc(S(=O)(=O)NCC4CCCO4)cc3)no2)CC1 (stereo not given),40,-34,25,18,-2,·
C[C@@H]1CCN(C2CC2)S(=O)(=O)c2ccc(N3CC[C@H](N(C)C)C3)cc2O1,·,·,·,-6,·,·
CCc1cc(-c2ccc3c(c2)COc2c4ccccc4nn2-3)on1,-127,-100,-165,-26,-5,-57
Cc1csc2nc(COC(=O)c3ccc(Cl)c([N+](=O)[O-])c3)cc(=O)n12,-13,24,53*,11,0,26
COc1cccc([C@@H]2NC(=O)C/C=C/[C@H](C)[C@H](c3cccc(OC)c3)NC(=O)C/C=C/[C@@H]2C)c1,·,·,·,13,·,·
Cc1ccc(N(Cc2cc3ccccc3[nH]c2=O)S(=O)(=O)c2ccccc2)cc1,8,-17,85*,2,-3,16
Cc1cc(C(=O)Nc2sc3c(c2C#N)CCCCC3)cs1,-85,-179,-186,·,·,-105
CCC(=NCCc1c(C)[nH]c2ccc(C)cc12)C1=C(O)CC(c2ccccc2)CC1=O (stereo not given),46,-22,64*,-7,-1,10
O=C(CCc1ccccc1)N[C@H]1[C@H](O)CCC[C@]12C(=O)N(Cc1ccccc1)c1ccccc12,·,·,·,-2,·,·
O=C(/C=C/c1cccc([N+](=O)[O-])c1)n1cnc2ccccc21,16,-43,71*,4,-5,40
Cc1ccc(S(=O)(=O)N2C(N)=C(C(=O)NCc3ccc(Br)cc3)C(c3ccc(Cl)cc3)C2C(=O)c2ccccc2)cc1 (stereo not given),·,·,·,3,·,·
Cc1noc(C)c1COc1ccccc1C(=O)N1CCN(c2cccc(Cl)c2)CC1,10,-31,46,3,-6,·
CCOC(=O)c1sc(=NC(=O)c2cccc(C)c2)n(C)c1C,-28,-114,-186,-31,2,-109
O=C(Nc1cccc(Br)c1)OC1CC2CC1[C@H]1CCCCN1[C@H]2Cc1ccccc1 (stereo not given in full),·,·,·,-24,·,·
CC(=O)N(C)C1=C(N2CCOCC2)C(=O)c2ccccc2C1=O,23,32,87*,·,·,79*
CCOc1ccccc1C(=O)Nc1ccc2nc(N3CCN(c4ncccn4)CC3)cc(C)c2c1,18,-49,70*,·,·,44
CCOC(=O)c1c(N)sc(C(=O)Nc2ccccc2)c1C,-136,-165,-166,-13,-6,-114

# Assay outcomes as filed in PubChem BioAssay.
